These results are taken from PubChem BioAssay (NCATS).

“And” between values parts separate entries of the source, which are not always exact repeats. Equal values may be shown once. Unmarked numbers belong to inactive results. Results filed as inconclusive are left out. Some structures have more than one record in an assay (separate samples or runs), and their calls can disagree. The source made the active and inactive calls. Unless noted, calls come from the whole dose curve.

Assay [1] addresses Androgen receptor (Homo sapiens) (UniProt P10275). Briefly: qHTS assay for small molecule agonists of androgen receptor signaling (AID 588515; active = well fitted curve in the direction sought with a large enough effect in the signal ratio, with a control signal flat; the % refers to the signal ratio; note: % is set by controls: 0 for no effect and ±100 for the full control effect). The conditions noted are these: AR-UAS-bla HEK293, beta-lactamase ratio, agonist 16 h; stronger effect = higher value. A digest of the protocol:
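EC50 and efficacy came from Hill fits of titrations (up to 92 uM) normalized to 30 nM R1881 as 100% and DMSO as 0%. Compound exposure was 16 h at 37 C on AR-UAS-bla HEK293 cells, with a 405/460/530 nm CCF4 fluorescence read.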

Assay [2] shares this target. Briefly: qHTS assay for small molecule antagonists of androgen receptor signaling (AID 588516; active = well fitted curve in the direction sought with a large enough effect in the signal ratio, with a control signal flat, not every such curve was filed as active; the % refers to the signal ratio; note: % is set by controls: 0 for no effect and ±100 for the full control effect). A digest of the protocol:
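HEK293 AR-UAS-bla cells, 10% dialyzed FBS medium; cpd titration + R1881 10 nM final, 16 h 37 C; CCF4 2 h RT; FRET ratio; IC50/efficacy via Hill fit.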
In general terms: Quantitative high-throughput screening tests each substance at several concentrations.

Assay [3] is described as follows: qHTS assay for small molecule disruptors of the mitochondrial membrane potential - 1 hr assay (AID 651754). Note: nearly all actives have a fitted effect of over 35% in size. Note: potency is the fitted concentration of half-maximal effect. A digest of the protocol:
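HepG2 cells, attached overnight, were exposed to compound for 1 hr at 37C, then stained 30 min with a potentiometric dye. Ratio of red aggregate (590nm) to green monomer (535nm) fluorescence reports membrane potential; collapse shifts signal toward green.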

Assay [4] can be described thus: qHTS assay to identify small molecules that stimulate interleukin-8 (IL-8) secretion (AID 651758; active = well fitted activation curve with a large enough effect in the signal ratio; the % refers to the signal ratio; note: 0% is about no effect). A digest of the protocol:
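Secreted IL-8 measured by TR-FRET sandwich (cryptate and XL665 antibodies) from THP-1 cells exposed to compound overnight (16 hrs, 37 C).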

For assay [5], the target named is Estrogen receptor (Homo sapiens) (UniProt P03372). Briefly: qHTS assay for small molecule agonists of estrogen receptor alpha signaling (AID 588514).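 For activation: 0% = vehicle only and 100% = reference agonist.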 Note: nearly all actives have a fitted effect of over 70% in size. Note: potency is the fitted concentration of half-maximal effect. An outline of the steps:
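ER-alpha-UAS-bla GripTite HEK293 cells, 5000/well in 2% charcoal/dextran-stripped FBS medium, treated with compound titrations 18 h at 37 C. CCF4 beta-lactamase read by fluorescence after 2 h RT; normalised to 20 nM 17-beta-estradiol (100%) and DMSO (0%), Hill fit for EC50 and efficacy.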

The nature of assay [6]: qHTS assay for small molecule activators of the nuclear factor-kappa B (NF-kB) signaling pathway (AID 651749; active = well fitted activation curve with a large enough effect in the signal ratio; the % refers to the signal ratio; note: potency is the fitted concentration of half-maximal effect; for activation: series mostly up to about 77 µM; % of control where 0% means no effect). The note with it: NF-kB-bla ME-180 cells, beta-lactamase FRET ratio, 16 h; activation: stronger effect = higher value. A digest of the protocol: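 Readout: beta-lactamase reporter driven by an NF-kB response element, detected fluorescently as loss of FRET. Cells were the ME-180 line, treated 16 hr at 37C with pin-transferred compound.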

In assay [7] the target is Nuclear receptor ROR-gamma (Homo sapiens) (UniProt P51449). Description: qHTS assay for small molecule antagonists of the retinoid-related orphan receptor gamma (ROR-gamma) signaling pathway (AID 651802; active = well fitted curve in the direction sought with a large enough effect; an effect the other way counts as inactive or inconclusive;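 note: luciferase reporter luminescence driven by ROR response element; series mostly up to about 92 µM; % is set by controls: 0 for no effect and ±100 for the full control effect; nearly all actives have a fitted effect of over 60% in size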). An outline of the steps:
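CHO cells with TET-inducible ROR-gamma and RORE-luciferase reporter, dosed then doxycycline-induced. After 16 h at 37C, One-Glo luminescence read; decreased signal indicates antagonism.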

Assay [8] concerns the target Cytochrome P450 3A4 (Homo sapiens) (UniProt P08684). Description: qHTS Assay for Activators of Cytochrome P450 3A4 (AID 885; active = well fitted curve in the direction sought with a large enough effect; an effect the other way counts as inactive or inconclusive; note: nearly all actives have a fitted effect of over 65% in size). A digest of the protocol:
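Signal was normalized against complete inhibition by 57 uM ketoconazole. The reaction used 20nM CYP3A4 with 25uM Luciferin-PPXE, 10-min compound preincubation and a 60-min NADPH-supported step at RT.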

Sequence of Estrogen receptor (Homo sapiens) (P03372 whole entry, looked up): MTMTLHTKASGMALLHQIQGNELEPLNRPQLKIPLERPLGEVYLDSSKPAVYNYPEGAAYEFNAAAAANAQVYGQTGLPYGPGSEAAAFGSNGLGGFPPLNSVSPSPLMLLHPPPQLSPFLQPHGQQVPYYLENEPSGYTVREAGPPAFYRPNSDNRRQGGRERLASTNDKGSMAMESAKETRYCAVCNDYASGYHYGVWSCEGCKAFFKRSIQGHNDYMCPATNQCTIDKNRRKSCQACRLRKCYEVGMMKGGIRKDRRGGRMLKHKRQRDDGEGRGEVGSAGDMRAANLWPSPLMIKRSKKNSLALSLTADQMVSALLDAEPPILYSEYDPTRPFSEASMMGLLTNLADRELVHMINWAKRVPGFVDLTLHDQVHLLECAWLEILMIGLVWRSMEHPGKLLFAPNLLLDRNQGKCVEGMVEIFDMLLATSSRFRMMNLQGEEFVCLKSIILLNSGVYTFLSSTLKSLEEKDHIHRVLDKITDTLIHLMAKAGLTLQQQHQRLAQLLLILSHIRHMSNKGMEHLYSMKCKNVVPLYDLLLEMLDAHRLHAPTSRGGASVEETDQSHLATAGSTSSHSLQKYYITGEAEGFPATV
Sequence of Nuclear receptor ROR-gamma (Homo sapiens) (P51449 whole entry, looked up): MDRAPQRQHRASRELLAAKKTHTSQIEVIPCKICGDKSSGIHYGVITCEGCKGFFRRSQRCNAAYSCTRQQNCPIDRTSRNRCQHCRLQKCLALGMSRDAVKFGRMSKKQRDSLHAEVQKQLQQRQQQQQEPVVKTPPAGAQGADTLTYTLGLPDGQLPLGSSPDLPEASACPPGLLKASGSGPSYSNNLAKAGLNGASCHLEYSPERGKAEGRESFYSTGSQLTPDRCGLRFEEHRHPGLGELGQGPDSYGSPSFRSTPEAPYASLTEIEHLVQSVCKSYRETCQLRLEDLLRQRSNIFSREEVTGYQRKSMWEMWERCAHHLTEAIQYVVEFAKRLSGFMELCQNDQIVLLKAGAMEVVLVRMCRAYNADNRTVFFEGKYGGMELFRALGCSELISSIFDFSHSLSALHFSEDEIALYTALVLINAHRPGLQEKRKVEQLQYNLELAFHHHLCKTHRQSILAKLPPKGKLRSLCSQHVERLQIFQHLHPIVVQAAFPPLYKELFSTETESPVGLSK
Sequence of Androgen receptor (Homo sapiens) (P10275 whole entry, looked up): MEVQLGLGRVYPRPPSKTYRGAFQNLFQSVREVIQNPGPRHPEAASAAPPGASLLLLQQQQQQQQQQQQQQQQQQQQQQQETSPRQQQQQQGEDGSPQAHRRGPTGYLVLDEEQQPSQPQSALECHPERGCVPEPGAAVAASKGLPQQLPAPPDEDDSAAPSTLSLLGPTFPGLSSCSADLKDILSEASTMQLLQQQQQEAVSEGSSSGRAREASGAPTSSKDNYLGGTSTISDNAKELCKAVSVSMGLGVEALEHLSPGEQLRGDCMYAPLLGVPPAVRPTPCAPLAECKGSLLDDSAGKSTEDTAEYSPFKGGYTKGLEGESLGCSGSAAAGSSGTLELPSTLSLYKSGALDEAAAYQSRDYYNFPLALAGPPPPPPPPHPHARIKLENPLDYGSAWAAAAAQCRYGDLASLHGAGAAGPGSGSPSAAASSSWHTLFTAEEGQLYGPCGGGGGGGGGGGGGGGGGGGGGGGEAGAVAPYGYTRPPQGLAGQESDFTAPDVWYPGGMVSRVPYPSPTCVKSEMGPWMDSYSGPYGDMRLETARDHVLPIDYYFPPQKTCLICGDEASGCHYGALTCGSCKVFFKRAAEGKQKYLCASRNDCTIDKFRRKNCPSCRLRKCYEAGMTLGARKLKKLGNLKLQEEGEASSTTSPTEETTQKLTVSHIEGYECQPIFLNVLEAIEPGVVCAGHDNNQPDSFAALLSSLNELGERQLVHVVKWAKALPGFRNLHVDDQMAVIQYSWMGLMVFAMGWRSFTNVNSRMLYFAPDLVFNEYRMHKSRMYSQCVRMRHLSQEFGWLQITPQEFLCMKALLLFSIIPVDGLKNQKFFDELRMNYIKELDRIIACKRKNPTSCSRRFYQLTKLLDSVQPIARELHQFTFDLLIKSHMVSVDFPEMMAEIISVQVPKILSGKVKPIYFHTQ
Sequence of Cytochrome P450 3A4 (Homo sapiens) (P08684 whole entry, looked up): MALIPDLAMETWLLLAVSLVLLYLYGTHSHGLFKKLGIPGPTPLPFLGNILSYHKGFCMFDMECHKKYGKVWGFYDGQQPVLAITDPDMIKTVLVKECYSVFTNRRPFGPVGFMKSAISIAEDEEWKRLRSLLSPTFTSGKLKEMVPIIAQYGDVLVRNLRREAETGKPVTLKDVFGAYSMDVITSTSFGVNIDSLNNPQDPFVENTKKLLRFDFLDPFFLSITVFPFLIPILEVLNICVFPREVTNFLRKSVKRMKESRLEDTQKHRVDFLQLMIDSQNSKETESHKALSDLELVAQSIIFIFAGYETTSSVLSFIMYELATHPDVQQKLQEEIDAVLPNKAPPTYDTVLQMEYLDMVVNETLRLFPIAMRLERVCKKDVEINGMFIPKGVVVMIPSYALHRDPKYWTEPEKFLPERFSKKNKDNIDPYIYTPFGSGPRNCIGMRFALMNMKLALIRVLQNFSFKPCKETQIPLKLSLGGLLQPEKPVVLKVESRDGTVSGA

As for `[O-][Br+2]([O-])O`, the activation in assay [1] was 4.89% and 1.1%. Besides, the Potency entry in assay [2], in assay [3] and in assay [4] was “inactive” each time.

Regarding `Clc1nc(Cl)nc(Nc2ccccc2Cl)n1`, the Potency result in assay [5] was “inactive”. Also, in assay [6], the Potency is 25.1 µM (active) and the activation was 0.657%. The Potency entry in assay [3] was “inactive”.

`c1ccc(-c2ccccc2)cc1`: the activation in assay [1] is -1.76% and -0.536%; in assay [6], 0.41% and 0.224%. The Potency result in assay [2], in assay [3], in assay [4] and in assay [7] was “inactive” throughout.

On to `Cc1ccccc1N`, for which the Potency result in assay [8] and in assay [4] was “inactive” each time.

As to `N#CCCCl`, the activation in assay [6] is -0.282% and -0.0737%. Further, the Potency entry in assay [3] and in assay [4] was “inactive” throughout.

On to `Cc1ccc2ccccc2c1`, for which the activation is 23% in assay [1] and -0.574% in assay [6]. The Potency result in assay [2] and in assay [3] was “inactive” each time.

For the molecule `C=C(C)C(=O)OCC1CO1` (stereo unspecified), the Potency entry in assay [5] and in assay [3] was “inactive” each time. Moreover, in assay [6], the activation is 0.768%.

Turning to `Nc1c(Cl)c(Cl)nc(C(=O)O)c1Cl`, in assay [6], the activation is -0.763% and -1.51% and -1.13%. Besides, the Potency result in assay [3], in assay [4] and in assay [7] was “inactive” throughout.

For `CCCCCCCC(=O)Cl`, the Potency result in assay [4] and in assay [7] was “inactive” in each case.

For `CC(C)(c1ccccc1)c1ccc(O)cc1`, the Potency result in assay [8] and in assay [4] was “inactive” throughout. The Potency in assay [5] was 1.78 µM (active) and 3.16 µM (active); in assay [3], 26.6 µM (active). Also, the activation in assay [6] was -0.397% and -3.49%.

On to `CN=C=S`, for which, in assay [5], the Potency is 20 µM (active). Also, the activation in assay [6] is 0.411% and -0.263%. Moreover, the Potency result in assay [3] is “inactive”.

On to `C=CCOC(C)=O`, for which the results for the activation in assay [1] and in assay [6] were -7.35% and -0.256%, respectively.

On to `C=CC(C)=O`, for which the Potency entry in assay [3] and in assay [7] was “inactive” each time.

Turning to `c1ccc(OP(Oc2ccccc2)Oc2ccccc2)cc1`, the Potency entry in assay [5] and in assay [4] was “inactive” throughout.

On to `C1CCC2CCCCC2C1` (stereo unspecified), for which the Potency result in assay [7] was “inactive”.

For the molecule `C=CCOC(=O)c1ccccc1N`, the Potency result in assay [2], in assay [3], in assay [4] and in assay [7] was “inactive” each time.

As to `C=C(Cl)Cl`, the activation in assay [1] is 2.29%. The Potency result in assay [2] and in assay [4] was “inactive” in each case.

As for `COc1ccc(C=O)cc1OC`, the Potency result in assay [5] is “inactive”.

On to `CCOP(=S)(OCC)SCSC(C)(C)C`, for which the Potency result in assay [5] and in assay [3] was “inactive” in each case.

For `O=NN(c1ccccc1)c1ccccc1`, the Potency result in assay [5] and in assay [4] was “inactive” throughout.

Take `NC(=S)Nc1ccccc1`: the Potency result in assay [5] and in assay [7] was “inactive” throughout.

Regarding `O=C(Cl)/C=C/C(=O)Cl`, the Potency entry in assay [5], in assay [2] and in assay [7] was “inactive” throughout. Moreover, the activation in assay [1] was 8.8%; in assay [6] it was 2.63%.

On to `O=C(Cl)C(Cl)(Cl)Cl`, for which the activation in assay [6] was -1.07%. Further, the Potency result in assay [7] was “inactive”.

For the molecule `C=C(C)C#N`, the Potency entry in assay [7] is “inactive”.

Consider `ClC(Cl)=C(Cl)Cl`, for which, in assay [6], the activation is 0.509% and -0.543%. For the same molecule, the Potency result in assay [4] and in assay [7] was “inactive” throughout.

As to `BrCCBr`, the Potency result in assay [5], in assay [3] and in assay [7] was “inactive” throughout. For the same molecule, the activation in assay [6] was -0.199% and 0.87%.
